Source: PubChem BioAssay AID720551 (National Center for Advancing Translational Sciences (NCATS), 2013)
Among all 340,000 compounds or so, about 1,300 (0.38%) were called active. The sample as a whole holds a higher share of actives than the screen did. Unmarked numbers belong to inactive results.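 How the source made its calls: active means maximum activity change below -70%; inconclusive means maximum activity change between -70% and -50%; inactive means maximum activity change above -50%.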

Target: Voltage-gated inwardly rectifying potassium channel KCNH2 (Homo sapiens) (UniProt Q12809)
Assay: qHTS for Inhibitors of KCHN2 3.1: Wildtype qHTS
Details: U2OS, BacMam KCNH2, thallium flux FluxOr; at 1.84 µM; hits give low values
Summary of the method: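 U2OS cells transduced with wild-type KCNH2 virus are loaded with FluxOr dye for 45 min, and thallium flux is measured in kinetic reads before and after stimulation buffer. Rate constants are normalized to DMSO controls.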
On the % scale 0 is the no-effect control and ±100 the full control effect.

Sequence of Voltage-gated inwardly rectifying potassium channel KCNH2 (Homo sapiens) (Q12809 whole entry, looked up): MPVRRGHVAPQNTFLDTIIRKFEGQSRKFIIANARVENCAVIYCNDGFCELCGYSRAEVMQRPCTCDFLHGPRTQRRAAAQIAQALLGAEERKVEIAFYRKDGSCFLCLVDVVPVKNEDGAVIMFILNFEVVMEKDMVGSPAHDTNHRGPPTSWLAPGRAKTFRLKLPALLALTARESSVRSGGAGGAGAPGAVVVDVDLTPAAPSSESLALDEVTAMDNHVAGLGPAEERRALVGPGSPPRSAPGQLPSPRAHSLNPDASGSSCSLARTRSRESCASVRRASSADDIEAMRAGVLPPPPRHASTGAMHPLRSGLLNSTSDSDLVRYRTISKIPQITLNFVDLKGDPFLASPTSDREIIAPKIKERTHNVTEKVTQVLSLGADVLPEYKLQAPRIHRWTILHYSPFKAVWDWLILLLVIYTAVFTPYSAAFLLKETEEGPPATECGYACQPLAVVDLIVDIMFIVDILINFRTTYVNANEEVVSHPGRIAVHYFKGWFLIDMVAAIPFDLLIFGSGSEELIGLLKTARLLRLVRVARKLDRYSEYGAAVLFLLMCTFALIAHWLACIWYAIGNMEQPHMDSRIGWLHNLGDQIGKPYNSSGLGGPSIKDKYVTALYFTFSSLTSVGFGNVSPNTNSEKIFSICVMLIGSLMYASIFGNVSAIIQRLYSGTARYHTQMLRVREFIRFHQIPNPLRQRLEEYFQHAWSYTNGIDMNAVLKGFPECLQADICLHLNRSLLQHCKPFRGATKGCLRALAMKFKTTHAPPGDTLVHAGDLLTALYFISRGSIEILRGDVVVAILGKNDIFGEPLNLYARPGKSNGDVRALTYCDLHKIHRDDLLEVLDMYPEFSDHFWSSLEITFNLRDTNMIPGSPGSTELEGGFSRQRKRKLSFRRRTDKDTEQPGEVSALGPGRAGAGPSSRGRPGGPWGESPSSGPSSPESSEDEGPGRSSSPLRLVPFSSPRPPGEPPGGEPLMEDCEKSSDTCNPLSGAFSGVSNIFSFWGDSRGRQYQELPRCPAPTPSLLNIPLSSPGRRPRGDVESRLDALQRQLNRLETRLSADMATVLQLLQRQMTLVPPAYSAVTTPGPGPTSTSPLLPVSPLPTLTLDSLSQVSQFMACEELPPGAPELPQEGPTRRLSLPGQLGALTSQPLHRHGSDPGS

Compound | activity change
O=C(CN1CCN(C(=O)c2cccc(F)c2)CC1)Nc1ccccc1F | 4.68%
Cc1c(NC(=O)COC(=O)/C=C/c2cccc(F)c2)c(=O)n(-c2ccccc2)n1C | 0.394%
Cn1c(CNC(=O)c2ccccc2F)nnc1SCc1ccc(F)cc1 | 6.63%
CCOC(=O)c1ccccc1OC(=O)Oc1ccccc1C(=O)OCC | -141% (active)
CCOC(=O)c1ccccc1CN1C(=O)c2ccccc2S1(=O)=O | -3.26%
C/C=C(\C)C(=O)NCCN1C2=NC[C@H](Cc3ccc(O)cc3)N2C[C@@H]1Cc1ccc(OC)cc1 | -2.93%
CSc1sc(C(=O)NNC(=O)c2ccc(Cl)cc2)c2c1C=CCC2 | -2.11%
O=C(CCN1CCN(C/C=C/c2ccccc2)CC1)Nc1ccccc1Cl | -76.7% (active)
COc1ccccc1NC(=O)CCN1CCN(c2ccc(Cl)cc2)CC1 | 0.203%
C[C@@H]1CN([C@@H](C)CO)C(=O)CCCn2nncc2CO[C@H]1CN(C)C(=O)Nc1ccc(C(F)(F)F)cc1 | -21.9%
c1ccc(CCc2ccccn2)cc1 | 15.2%
O=C(CN1CCN(CC(=O)Nc2ccc3c(c2)OCO3)CC1)Nc1ccc(F)cc1 | -129% (active)
CCOC(=O)c1ccc2c(c1)nc(C)n2CC | 12.4%
N#Cc1ccc(OCC(=O)Nc2nc(-c3ccccn3)cs2)cc1 | 19.3%
Cc1noc(C)c1COc1cccc(C(=O)Nc2cccnc2)c1 | 7.71%
COc1ccc(C[C@H]2CN3C(=NC[C@H]3C)N2CCNC(=O)CCC2CCCCC2)cc1 | -97.2% (active)
O=C(O)c1ccccc1Cc1ccc(F)c2ccccc12 | 3.97%
COCCCNc1nc2c(-c3cccc(C)c3)nnn2c2ccc(Cl)cc12 | -86% (active)
O=C(COC(=O)CSc1ccccc1)Nc1ccc(F)cc1F | -4.38%
OC(COc1ccc(CN2CCSCC2)cc1)CN1CCCCC1 (stereo not drawn) | -2.59%
C[C@@H]1CN([C@H](C)CO)C(=O)CCCn2cc(nn2)CO[C@H]1CN(C)S(=O)(=O)c1ccc(Oc2ccccc2)nc1 | 10.5%
O=C(Nc1cccn(Cc2ccccc2Cl)c1=O)NC1CCCCC1 | -11.4%

Compound | activity change
CCC(c1nnnn1C1CCCC1)N(Cc1cccs1)Cc1cc2cccc(C)c2[nH]c1=O (stereo not drawn) | -3.98%
COc1ccc(CCNC(=O)CCc2cn(C)c3ccccc23)c(OC)c1 | 6.58%
COc1ccc(SC[C@H](Cc2ccccc2)N2CCN(CCc3ccccc3)CCC2=O)cc1 | -108% (active)
COCC1CCCCN1C(=O)c1cc(COc2ccc(C)c(C)c2)on1 (stereo not drawn) | -11.8%
COc1ccc(NC(=O)CCCOc2ccc(C(C)=O)cc2)cc1S(=O)(=O)N1CCCCC1 | -1.81%
CCOC(=O)c1cnn2c(SC)ncnc12 | 9.2%
COc1ccc(OC)c(C(=O)NC2CCCc3c2cnn3-c2cc(C)cc(C)c2)c1 (stereo not drawn) | -0.114%
CC1=C(N2CCN(c3ncccn3)CC2)CCC1=O | 2.31%
COc1ccc(NC(=O)CSc2nnnn2-c2cccc(OC)c2)cc1 | 52.5%
COc1ccc(CC(NC(C)=O)C(=O)NC2CCN(C(=O)Nc3ccc(C#N)cc3)CC2)cc1OC (stereo not drawn) | 6.09%
Fc1ccc2[nH]c3c(N4CCN(Cc5ccc6c(c5)OCO6)CC4)ncnc3c2c1 | 22.8%
COC(=O)c1ccc(OC(=O)c2cnccn2)cc1 | -0.0992%
COc1cc(C(=O)N2CCN(C/C=C/c3ccccc3)CC2)cc(OC)c1C | -0.254%
CCc1ccc(NC(=O)CN2CCC(C(=O)c3ccc(OC)cc3)CC2)cc1 | 1.48%
Cc1cccc(C)c1OCC(O)CN1CCCCC1 (stereo not drawn) | -71.1% (active)
CCOC(=O)C1(CCOc2ccccc2)CCN(Cc2cc(OC)cc(OC)c2)CC1 | -109% (active)
Cc1cc(NC(=O)[C@H](C)NC(=O)c2ccco2)ccc1Br | -4.82%
CC(C)CC(=O)NC(=S)NCc1ccccc1 | -84.2% (active)
CCOc1ccc(CCNC(=O)COC(=O)c2ccc(C)c(S(=O)(=O)N3CCOCC3)c2)cc1OCC | -0.902%
CCCc1c(C)nc2scc(-c3ccc(Cl)cc3)n2c1=O | -21.6%
COCC(=O)Nc1c(C(=O)N2CCCC2)oc2ccccc12 | -3.28%
